Calls of active or inactive are those of the source.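 Rule for the calls, unless noted: active = compounds that lower survival of HCT116 colon cancer cells in the luminescence readout, no numeric limit stated; inactive = the rest.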
Key:
[1] = stimulators of insulin release from INS-1E, primary screen, cell-based, 5 mM glucose, NPC library (AID 1117329;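 active = compound raises insulin release from rat beta cells at 5 mM glucose, no numeric limit stated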); details: rat INS-1E insulin secretion, at 10 µM, stronger effect = higher value
[2] = growth inhibition of GSK3B-pretreated HCT116 cells – cell-based, CellTiter-Glo, 0.2 to 20 µM (AID 1117336;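 active = compounds lowering colon cancer cell viability after pretreatment blocking the GSK3B kinase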); details: HCT116 viability after GSK3B inhibitor, at 20 µM, stronger effect = higher value
[3] = inhibition of endothelial tube formation, primary screen, imaging, VEGF stimulated, CD31 staining, tube area, NPC library (AID 1117340;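 active = compound that reduces growth-factor-driven endothelial tube area in a mixed cell culture, no cutoff stated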); details: VEGF-stimulated ADSC/ECFC co-culture, at 10 µM, stronger effect = higher value
[4] = glucagon-like peptide 1 release enhancers, primary assay, NCI-H716 cell line, NPC library (AID 1117341;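 active = compound raises GLP1 secretion from the human gut endocrine cells, with no numeric limit stated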); details: NCI-H716 cells, at 10 µM, stronger effect = higher value
[5] = HCT116 colon cancer cell growth inhibition, primary screen, CellTiter-Glo luminescence, NPC library (AID 1117342); details: at 20 µM (top of the series)
[6] = CellTiter-Glo luminescent readout of SW480 viability loss, NPC library primary (AID 1117343;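 active = compounds that lower viability of the colon cancer cells in the luminescence readout, with no numeric limit stated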); details: CellTiter-Glo luminescence; at 20 µM (top of the series)
[7] = decreased DLD-1 cellular survival, CellTiter-Glo luminescent readout, NPC compound collection, primary HTS (AID 1117346;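 active = compounds that lower survival of DLD-1 colon cancer cells in the luminescence readout, no cutoff given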); details: DLD-1 viability, CellTiter-Glo luminescence; at 20 µM (top of the series)
[8] = molecular target: 6-phosphogluconate dehydrogenase, decarboxylating (Homo sapiens) (UniProt P52209); test: 6PGD enzyme inhibitors, primary screen, biochemical, human, recombinant enzyme, NADPH absorbance (AID 1159550;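 active = at least 20% inhibition of 6-phosphogluconate dehydrogenase activity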); details: recombinant 6PGD, NADPH absorbance 341 nm; at 10 µM; stronger effect = higher value
[9] = differential killing of epithelial or mesenchymal cells, primary screen, imaging, PC-3E GFP, TEM4-18 mCherry, co-culture (AID 1345086;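 active = compounds killing one labelled cell type while sparing the other, by normalised counts and ratio limits, not self-fluorescent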;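 for all read-outs here: cells exposed to compound for 72 h before imaging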;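 for red/green cell ratio (normalised): normalised mesenchymal count divided by normalised epithelial count so high means epithelial killing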); details: imaging cell counts, at 1 µM; for red/green cell ratio (normalised): actives lie on both sides, counts scaled to control wells, 1 = unselective
[10] = measured here: epithelial PC-3E GFP cell survival
[11] = measured here: mesenchymal TEM4-18 mCherry cell survival

Chain of 6-phosphogluconate dehydrogenase, decarboxylating (Homo sapiens) (P52209 whole entry, looked up): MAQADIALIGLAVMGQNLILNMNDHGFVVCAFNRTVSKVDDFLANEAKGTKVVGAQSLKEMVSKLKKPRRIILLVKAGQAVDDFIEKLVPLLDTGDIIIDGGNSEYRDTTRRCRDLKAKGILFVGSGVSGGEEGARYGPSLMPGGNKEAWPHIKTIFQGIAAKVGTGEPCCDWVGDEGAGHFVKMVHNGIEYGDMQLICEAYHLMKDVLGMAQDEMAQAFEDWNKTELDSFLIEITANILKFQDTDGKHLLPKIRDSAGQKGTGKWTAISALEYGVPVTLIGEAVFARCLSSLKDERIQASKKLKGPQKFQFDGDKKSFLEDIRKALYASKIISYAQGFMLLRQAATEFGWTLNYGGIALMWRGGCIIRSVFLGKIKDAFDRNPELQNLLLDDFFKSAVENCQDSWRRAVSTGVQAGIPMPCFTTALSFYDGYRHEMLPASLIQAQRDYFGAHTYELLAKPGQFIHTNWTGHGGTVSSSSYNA

Row | Structure (SMILES) | insulin secretion stimulation [1] | viability decrease [2] | tube area decrease [3] | GLP1 secretion stimulation [4] | inhibition of viability [5] | viability decrease (inhibition) [6] | viability decrease (inhibition) [7] | inhibition [8] | red/green cell ratio (normalised) [9] | normalised cell number [9, 10] | normalised cell number [9, 11]
1 | CCCCN(CCCC)CCCOC(=O)c1ccc(N)cc1 | 0.7% (inactive) | -47.6% (inactive) | 18.7% (inactive) | 0.7% (inactive) | 15% (inactive) | 21.3% (inactive) | -4.6% (inactive) | -3.82% (inactive) | 1.16 (inactive) | 1.04 | 1.2
2 | CCCCOC(=O)c1ccc(N)cc1 | 0.4% (inactive) | 27.7% (inactive) | 20.7% (inactive) | 0.1% (inactive) | -21.1% (inactive) | 118% (active) | 59.9% (active) | -3.52% (inactive) | 1.07 (inactive) | 0.97 | 1.04
3 | CN1CCC(OC(c2ccccc2)c2ccccc2)CC1 | 6.2% (inactive) | -31.3% (inactive) | 13.8% (inactive) | 4.2% (inactive) | 35.4% (inactive) | 37.7% (inactive) | -6.7% (inactive) | 10.6% (inactive) | 1.14 (inactive) | 1.05 | 1.2
4 | O=C(O)CCC(=O)Nc1ccc(S(=O)(=O)Nc2nccs2)cc1 | -2.6% (inactive) | -3.7% (inactive) | 21% (inactive) | -5.7% (inactive) | 2% (inactive) | 40.3% (inactive) | 9.45% (inactive) | -5.92% (inactive) | 1.01 (inactive) | 1.11 | 1.13
5 | Nc1ccc(S(=O)(=O)NC(=O)c2ccccc2)cc1 | -1.7% (inactive) | -10.1% (inactive) | -16.9% (inactive) | 0.6% (inactive) | 0.2% (inactive) | -9.5% (inactive) | -14.3% (inactive) | -6.69% (inactive) | 1.62 (inactive) | 0.9 | 1.46
6 | Cc1ccccc1OCC(O)CO (stereo unspecified) | -1.2% (inactive) | -10.2% (inactive) | -4.1% (inactive) | -0.8% (inactive) | -20.4% (inactive) | 0.7% (inactive) | -25.4% (inactive) | 7.3% (inactive) | 1.04 (inactive) | 1.05 | 1.1
7 | CCCCCC(C)N (stereo unspecified) | 3.3% (inactive) | 11.8% (inactive) | 4.3% (inactive) | 0% (inactive) | -3.73% (inactive) | -37.6% (inactive) | 1.5% (inactive) | -7.17% (inactive) | 1.26 (inactive) | 0.94 | 1.18
8 | CCN(CC)C(=O)N1CCN(C)CC1 | -1.8% (inactive) | -3.6% (inactive) | -3.8% (inactive) | 4.4% (inactive) | 5.3% (inactive) | 53.1% (active) | -2.05% (inactive) | 10.8% (inactive) | 1.18 (inactive) | 1.2 | 1.42
9 | Oc1ccc(Cl)c2cccnc12 | -2.1% (inactive) | 57.1% (active) | 11.9% (inactive) | -5.7% (inactive) | 32.7% (inactive) | 84.4% (active) | 43.6% (inactive) | 10.3% (inactive) | 1.13 (inactive) | 1.27 | 1.45
10 | CCN(CC)CCNc1ccc(CO)c2sc3ccccc3c(=O)c12 | 0.6% (inactive) | 24.4% (inactive) | 76% (active) | 10.2% (inactive) | 78.1% (active) | 74.7% (active) | 35.6% (inactive) | 7.31% (inactive) | 1.17 (inactive) | 0.63 | 0.74
11 | COCCc1ccc(OCC(O)CNC(C)C)cc1 (stereo unspecified) | 5.6% (inactive) | -27.4% (inactive) | -8.1% (inactive) | -3.5% (inactive) | 12.1% (inactive) | 17.2% (inactive) | -6.3% (inactive) | -13.3% (inactive) | 0.71 (inactive) | 1.33 | 0.95
12 | CN1C(C)(C)CCCC1(C)C | 0.8% (inactive) | 23.2% (inactive) | 2.5% (inactive) | -2.3% (inactive) | -1.5% (inactive) | -25.5% (inactive) | -10.7% (inactive) | 2.01% (inactive) | 0.96 (inactive) | 1.09 | 1.05
13 | O=c1ccc2ccccc2o1 | -1.8% (inactive) | 3.65% (inactive) | -29.2% (inactive) | 2.9% (inactive) | 12.6% (inactive) | 19.6% (inactive) | 6% (inactive) | -18.6% (inactive) | 1.12 (inactive) | 0.98 | 1.1
14 | CC(Cc1cccc(C(F)(F)F)c1)NCCOC(=O)c1ccccc1 (stereo unspecified) | 3% (inactive) | -38.7% (inactive) | 0.6% (inactive) | 2.6% (inactive) | 18.1% (inactive) | 51.4% (active) | 28.7% (inactive) | 16.1% (inactive) | 0.76 (inactive) | 1.26 | 0.95
15 | COc1ccc(CN(CCN(C)C)c2ncccn2)cc1 | 1.5% (inactive) | -26.6% (inactive) | 5% (inactive) | 4.9% (inactive) | 14.6% (inactive) | 4.3% (inactive) | -22.1% (inactive) | 0.837% (inactive) | 1.15 (inactive) | 1.04 | 1.2
16 | CN1CCN(C(c2ccccc2)c2ccccc2)CC1 | 5.5% (inactive) | -48% (inactive) | 22.5% (inactive) | 2.2% (inactive) | 7.1% (inactive) | 4.5% (inactive) | -11.9% (inactive) | -2.54% (inactive) | 1.46 (inactive) | 1.05 | 1.54

Row | Structure (SMILES) | insulin secretion stimulation [1] | viability decrease [2] | tube area decrease [3] | GLP1 secretion stimulation [4] | inhibition of viability [5] | viability decrease (inhibition) [6] | viability decrease (inhibition) [7] | inhibition [8] | red/green cell ratio (normalised) [9] | normalised cell number [9, 10] | normalised cell number [9, 11]
17 | Cc1c(NC(C)C)c(=O)n(-c2ccccc2)n1C | 0.4% (inactive) | 3.8% (inactive) | 4% (inactive) | -0.1% (active) | -11% (inactive) | -10% (inactive) | -1.3% (inactive) | 16.7% (inactive) | 0.88 (inactive) | 0.91 | 0.8
18 | Cc1ccnc(NS(=O)(=O)c2ccc(N)cc2)n1 | -0.3% (inactive) | 9.35% (inactive) | -12.6% (inactive) | 2.1% (inactive) | 2.4% (inactive) | 31.8% (inactive) | 7.5% (inactive) | 2.58% (inactive) | 1.35 (inactive) | 0.98 | 1.33
19 | CC(=O)OCC(COC(C)=O)OC(C)=O | 0.7% (inactive) | -25.5% (inactive) | -8.3% (inactive) | 0.1% (inactive) | -1.2% (inactive) | -5.5% (inactive) | -3.8% (inactive) | 1.31% (inactive) | 1.26 (inactive) | 0.97 | 1.22
20 | CC(N)CCCC(C)(C)O (stereo unspecified) | 0.6% (inactive) | -36.1% (inactive) | -13.2% (inactive) | -1.9% (inactive) | -2.33% (inactive) | 13% (inactive) | -0.1% (inactive) | -2.18% (inactive) | 0.95 (inactive) | 0.99 | 0.93
21 | CCN(CC)CCNC(=O)c1ccc(NC(C)=O)cc1 | 0.3% (inactive) | 23% (inactive) | 23.1% (inactive) | 1.6% (inactive) | 18.3% (inactive) | 25.6% (inactive) | 19.5% (inactive) | 3.51% (inactive) | 1.26 (inactive) | 0.89 | 1.13
22 | COc1cc(C(=O)NCc2ccc(OCCN(C)C)cc2)cc(OC)c1OC | 2.5% (inactive) | 19.5% (inactive) | 16.6% (inactive) | -2.4% (inactive) | -8.75% (inactive) | -11.4% (inactive) | -8.9% (inactive) | 10.5% (inactive) | 0.88 (inactive) | 1.34 | 1.18
23 | Cc1cc(O)cc(C)c1Cl | 2% (inactive) | -11% (inactive) | -5.3% (inactive) | -2% (inactive) | 18.1% (inactive) | 28.5% (inactive) | 9.3% (inactive) | 0.336% (inactive) | 1.31 (inactive) | 0.7 | 0.93
24 | O=C(OCC(O)CO)c1ccccc1Nc1ccnc2cc(Cl)ccc12 (stereo unspecified) | 6.1% (inactive) | 53.3% (active) | -3.6% (inactive) | -2.3% (inactive) | 38.5% (inactive) | 53.8% (active) | 6.3% (inactive) | 11.2% (inactive) | 0.94 (inactive) | 0.84 | 0.79
25 | CC(=O)Oc1cccc(O)c1 | 2.6% (inactive) | 0.4% (inactive) | 20.9% (inactive) | 1.4% (inactive) | 3.03% (inactive) | 29.4% (inactive) | -7.4% (inactive) | 8.3% (inactive) | 1.21 (inactive) | 1.1 | 1.33
26 | COc1c2occc2c(OC)c2c(=O)cc(C)oc12 | 0.7% (inactive) | -6.4% (inactive) | 21.8% (inactive) | 5.9% (inactive) | -7.6% (inactive) | 21.5% (inactive) | -0.4% (inactive) | 1.04% (inactive) | 0.89 (inactive) | 1.07 | 0.95
27 | COc1ccc(C(=O)c2ccccc2)c(O)c1 | -2.9% (inactive) | -5.25% (inactive) | 6.3% (inactive) | 0.5% (inactive) | 14.4% (inactive) | 3.3% (inactive) | -0.05% (inactive) | -7.36% (inactive) | 0.94 (inactive) | 1.15 | 1.08
28 | CCCCCN(CCCCC)C(=O)C(CCC(=O)O)NC(=O)c1ccc(Cl)c(Cl)c1 (stereo unspecified) | 2.8% (inactive) | -12.2% (inactive) | 4.7% (inactive) | 6.6% (inactive) | 4.6% (inactive) | 40.9% (inactive) | 38.9% (inactive) | 2.64% (inactive) | 0.82 (inactive) | 1.1 | 0.9
29 | COc1ccc(NS(=O)(=O)c2ccc(N)cc2)nn1 | 0.2% (inactive) | -9.5% (inactive) | 14% (inactive) | 0.3% (inactive) | -7.97% (inactive) | 2.4% (inactive) | -8.6% (inactive) | -7.32% (inactive) | 1.05 (inactive) | 0.94 | 0.98
30 | CN(C)CCOC(=O)COc1ccc(Cl)cc1 | 1.2% (inactive) | -0.8% (inactive) | -34.4% (inactive) | 1.2% (inactive) | 7.1% (inactive) | -16% (inactive) | -7.4% (inactive) | 17.7% (inactive) | 0.89 (inactive) | 0.98 | 0.87
31 | CCOC(=O)NNc1nncc2ccccc12 | 3.7% (inactive) | 0.3% (inactive) | -6.6% (inactive) | -0.3% (inactive) | -0.97% (inactive) | 9.4% (inactive) | 6.7% (inactive) | -20.7% (inactive) | 0.96 (inactive) | 0.94 | 0.9

From PubChem BioAssay
